Our source for the binding signal values is paper PMC5700166.

Changes are numbered by the printed parent chain.

Assay in all cases: protein-binding microarray (PBM); PBM: ~300 nM protein, 6 mM HEPES pH 7.8, 80 mM KCl, 0.5 mM EDTA, 0.5 mM EGTA, 6% glycerol, 35 ng/ul poly-dIdC, 1% milk, 1 h, room temperature; Ap Aiptasia and Nv Nematostella (sea anemones) / Co Capsaspora / Aq Amphimedon (sponge) / Dm Drosophila / Hu human; RHD is the Rel homology domain; high values mean tight binding
Holding throughout (conditions): dsDNA, one strand shown

In test [1] the target is T1, GST-Ap-NF-kB RHD (Exaiptasia pallida (Aiptasia), UniProt A0A913YAJ5 2-422).
T1 sequence: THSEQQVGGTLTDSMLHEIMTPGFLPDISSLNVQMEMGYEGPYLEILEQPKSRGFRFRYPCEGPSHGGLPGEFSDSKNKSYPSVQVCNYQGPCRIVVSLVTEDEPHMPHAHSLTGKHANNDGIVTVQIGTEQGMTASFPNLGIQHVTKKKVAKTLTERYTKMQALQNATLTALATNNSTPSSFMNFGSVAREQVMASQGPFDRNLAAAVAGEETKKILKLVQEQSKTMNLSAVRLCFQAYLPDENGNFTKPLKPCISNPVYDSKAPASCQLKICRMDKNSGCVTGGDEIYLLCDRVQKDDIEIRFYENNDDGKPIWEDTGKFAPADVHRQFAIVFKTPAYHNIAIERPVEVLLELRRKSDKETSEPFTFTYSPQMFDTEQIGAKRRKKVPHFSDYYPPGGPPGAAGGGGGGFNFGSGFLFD

The target in test [2] is T2, GST-Nv-NF-kB (Cys allele) (Nematostella vectensis, UniProt E5G601 2-411).
T2 sequence: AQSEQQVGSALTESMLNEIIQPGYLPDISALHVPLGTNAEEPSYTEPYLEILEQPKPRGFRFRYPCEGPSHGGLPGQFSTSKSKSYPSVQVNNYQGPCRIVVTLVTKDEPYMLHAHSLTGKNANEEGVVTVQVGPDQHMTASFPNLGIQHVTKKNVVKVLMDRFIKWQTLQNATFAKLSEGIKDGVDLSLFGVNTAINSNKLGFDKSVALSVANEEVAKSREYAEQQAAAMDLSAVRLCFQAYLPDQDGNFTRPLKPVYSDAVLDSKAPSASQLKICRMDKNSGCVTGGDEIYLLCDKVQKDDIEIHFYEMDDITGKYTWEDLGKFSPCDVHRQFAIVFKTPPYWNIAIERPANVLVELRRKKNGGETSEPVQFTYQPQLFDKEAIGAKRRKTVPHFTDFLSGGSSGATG

Test [3] deals with T3, GST-Nv-NF-kB (Ser allele) (Nematostella vectensis, UniProt A7UNT2 2-411).
T3 sequence: T2 sequence with Q21R, C66S, S207N, E215Q, V217A, E225K, A268E, D399E

In test [4] the target is T4, GST-Co-NF-kB (Capsaspora owczarzaki, UniProt F1ARL5 200-546).
T4 sequence: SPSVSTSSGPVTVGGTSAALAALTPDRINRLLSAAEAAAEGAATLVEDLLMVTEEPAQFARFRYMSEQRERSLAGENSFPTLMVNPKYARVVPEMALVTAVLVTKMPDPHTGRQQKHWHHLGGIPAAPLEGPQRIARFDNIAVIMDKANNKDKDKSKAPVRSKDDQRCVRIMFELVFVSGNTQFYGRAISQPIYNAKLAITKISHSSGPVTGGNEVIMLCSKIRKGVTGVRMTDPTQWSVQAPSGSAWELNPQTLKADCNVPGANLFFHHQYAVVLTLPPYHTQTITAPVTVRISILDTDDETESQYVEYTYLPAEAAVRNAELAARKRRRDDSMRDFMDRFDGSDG

For test [5], the target named is T5, GST-Dm-Relish (Drosophila melanogaster, UniProt Q94527 99-473).
T5 sequence: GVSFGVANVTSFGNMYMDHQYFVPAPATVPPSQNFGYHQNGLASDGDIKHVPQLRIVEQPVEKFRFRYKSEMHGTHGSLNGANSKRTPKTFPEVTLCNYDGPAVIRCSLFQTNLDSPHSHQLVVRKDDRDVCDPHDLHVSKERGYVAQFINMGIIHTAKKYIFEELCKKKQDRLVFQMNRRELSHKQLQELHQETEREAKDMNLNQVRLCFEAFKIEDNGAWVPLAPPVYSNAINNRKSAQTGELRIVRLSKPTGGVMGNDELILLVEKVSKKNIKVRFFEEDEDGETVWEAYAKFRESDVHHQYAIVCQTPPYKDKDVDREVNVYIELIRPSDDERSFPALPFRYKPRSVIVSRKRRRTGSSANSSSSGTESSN

Test [6] has as its target T6, GST-Aq-NF-kB (Amphimedon queenslandica, UniProt A9Y5G7 2-389).
T6 sequence: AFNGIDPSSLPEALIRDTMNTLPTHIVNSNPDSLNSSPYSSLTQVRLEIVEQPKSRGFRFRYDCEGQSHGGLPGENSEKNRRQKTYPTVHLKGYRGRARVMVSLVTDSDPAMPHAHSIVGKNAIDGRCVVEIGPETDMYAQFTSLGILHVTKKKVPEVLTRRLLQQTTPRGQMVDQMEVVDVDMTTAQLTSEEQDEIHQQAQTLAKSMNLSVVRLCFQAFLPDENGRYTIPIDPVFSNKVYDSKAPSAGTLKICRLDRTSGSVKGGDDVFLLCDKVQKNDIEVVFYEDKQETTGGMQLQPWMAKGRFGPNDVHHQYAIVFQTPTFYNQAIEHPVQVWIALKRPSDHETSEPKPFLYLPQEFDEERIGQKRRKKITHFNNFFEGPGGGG

Test [7] deals with GST-Hu-p50 (Homo sapiens, UniProt P19838 7-356).
Chain of GST-Hu-p50 (P19838 7-356): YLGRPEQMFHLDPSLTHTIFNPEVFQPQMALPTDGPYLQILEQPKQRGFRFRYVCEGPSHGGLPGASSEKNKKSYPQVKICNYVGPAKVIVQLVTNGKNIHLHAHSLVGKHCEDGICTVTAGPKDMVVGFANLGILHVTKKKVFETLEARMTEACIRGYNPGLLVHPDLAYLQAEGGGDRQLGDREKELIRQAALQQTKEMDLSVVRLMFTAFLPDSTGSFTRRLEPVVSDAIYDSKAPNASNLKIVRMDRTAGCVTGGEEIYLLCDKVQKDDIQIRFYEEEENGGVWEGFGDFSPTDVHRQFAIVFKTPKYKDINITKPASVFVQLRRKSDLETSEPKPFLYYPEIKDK

On to “CCGATTAACATCAGGGGGACTAATGATGTTAATCGGGTCTTGATTCGCTTGACGCTGCTG”, for which the binding signal in test [1] amounted to 5.06 z-score; in test [2], 4.36 z-score; in test [3], 4.4 z-score; in test [4] it was 4.79 z-score; in test [5], 2.76 z-score; in test [6], 4.27 z-score. For the same sequence, in test [7], the binding signal was 3.8 z-score.

As for “CCGATTAACATCACAACTCCCCCTGATGTTAATCGGGTCTTGATTCGCTTGACGCTGCTG”, the binding signal in test [1] came out at 5.84 z-score; in test [2] it was 4.69 z-score; in test [3], 5.89 z-score; in test [4], 6.16 z-score; in test [5] it was 3.67 z-score; in test [6], 5.15 z-score. This sequence also showed a binding signal in test [7] of 5.55 z-score.

On to “CCGATTAACATCAAAATCTCCCCTGATGTTAATCGGGTCTTGATTCGCTTGACGCTGCTG”, for which the binding signal in test [1] is 8.53 z-score; in test [2] it was 7.57 z-score; in test [3], 8.79 z-score; in test [4], 7.3 z-score; in test [5], 4.44 z-score; in test [6], 6.41 z-score. This sequence had a binding signal in test [7] of 5.85 z-score.

Take “CCGATTAACATCAGGGGAATATATGATGTTAATCGGGTCTTGATTCGCTTGACGCTGCTG”: the binding signal in test [1] is 7.96 z-score; in test [2], 9.67 z-score; in test [3], 9 z-score; in test [4] it was 7.8 z-score; in test [5] it was 5.02 z-score; in test [6], 7.45 z-score. The binding signal in test [7] came to 6.01 z-score.

With “CCGATTAACATCAAGGTATTCCCTGATGTTAATCGGGTCTTGATTCGCTTGACGCTGCTG”, the binding signal was determined as 4.4 z-score in test [1]; 3.82 z-score in test [2]; 3.75 z-score in test [3]; 3.21 z-score in test [4]; 6.27 z-score in test [5]; 5.39 z-score in test [6]. This sequence returned a binding signal in test [7] of 2.26 z-score.

On to “CCGATTAACATCAGAACTCCCCCTGATGTTAATCGGGTCTTGATTCGCTTGACGCTGCTG”, for which the binding signal in test [1] was determined as 7.91 z-score; in test [2], 6.48 z-score; in test [3], 7.12 z-score; in test [4] it was 6.15 z-score; in test [5] it was 5.58 z-score; in test [6] it was 6.48 z-score. The sequence further yielded a binding signal in test [7] of 7.11 z-score.

Regarding “CCGATTAACATCAGGGAATTTCATGATGTTAATCGGGTCTTGATTCGCTTGACGCTGCTG”, the binding signal in test [1] is 5 z-score; in test [2] it was 7.17 z-score; in test [3], 7.08 z-score; in test [4] it was 3.61 z-score; in test [5] it was 4.49 z-score; in test [6], 5.84 z-score. This sequence yielded a binding signal in test [7] of 5.25 z-score.

For the sequence “CCGATTAACATCAGGGGGAAGACTGATGTTAATCGGGTCTTGATTCGCTTGACGCTGCTG”, the binding signal in test [1] was found to be 5.87 z-score; in test [2] it was 6.01 z-score; in test [3] it was 6.96 z-score; in test [4], 8.23 z-score; in test [5] it was 4.92 z-score; in test [6], 5.25 z-score. Moreover, in test [7], the binding signal was 6.29 z-score.

With “CCGATTAACATCACGGGGAATCCTGATGTTAATCGGGTCTTGATTCGCTTGACGCTGCTG”, the binding signal in test [1] turned out to be 9.87 z-score; in test [2], 9.94 z-score; in test [3], 8.84 z-score; in test [4], 8.28 z-score; in test [5] it was 10 z-score; in test [6], 7.48 z-score. Moreover, the binding signal in test [7] came out at 6.2 z-score.

For “CCGATTAACATCAGGGGGAGAAATGATGTTAATCGGGTCTTGATTCGCTTGACGCTGCTG”, the binding signal was determined as 7.1 z-score in test [1]; 6.13 z-score in test [2]; 7.48 z-score in test [3]; 10.7 z-score in test [4]; 3.41 z-score in test [5]; 4.8 z-score in test [6]. This sequence also came in with a binding signal in test [7] of 6.45 z-score.

With “CCGATTAACATCAGGATAACCCCTGATGTTAATCGGGTCTTGATTCGCTTGACGCTGCTG”, the binding signal in test [1] is 4.52 z-score; in test [2], 3.22 z-score; in test [3], 1.82 z-score; in test [4], 1.72 z-score; in test [5], 2.74 z-score; in test [6], 5.12 z-score. This sequence yielded a binding signal in test [7] of 3.08 z-score.

For “CCGATTAACATCAGGGGAATCACTGATGTTAATCGGGTCTTGATTCGCTTGACGCTGCTG”, the binding signal was 8.92 z-score in test [1]; 8.19 z-score in test [2]; 8.51 z-score in test [3]; 6.78 z-score in test [4]; 10.6 z-score in test [5]; 7.41 z-score in test [6]. The binding signal in test [7] was 6.51 z-score.
